This note sets out measurements from PubChem BioAssay AID1745848 (National Center for Advancing Translational Sciences (NCATS), 2022).

SMILES strings stand for the structures. Hit rate of the full screen: of about 2,100 compounds, about 940 (45%) were called active. About 48% were inconclusive and are not listed. So high a share suggests a set chosen from earlier hits. The list shows a part of the results. Unmarked numbers belong to inactive results. The call rests on the fitted dose curve; in most records, active means well fitted inhibition curve with a large enough effect; inconclusive means small, poorly fitted or top-dose-only effect; inactive means no such curve, though single readings can be large or run the other way.
Potency means the concentration at half of the fitted maximal effect.

The assay in a line: Confirmatory qHTS for Inhibitors of ATXN expression. Further: nearly all actives have a fitted effect of over 65% in size.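 On activity change, negative = inhibition: 0% = DMSO vehicle wells and -100% = medium-only wells without cells.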 The note with it: ATXN2-luciferase reporter cells, luminescence, 24 h; series mostly up to 11.5 µM; activity change, negative = inhibition: at the top concentration. In outline: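 A titration, incubated 24 h with reporter cells expressing ATXN2-luciferase. Luminescence (SteadyGlo) gives ATXN2 expression, multiplexed GF-AFC fluorescence gives viability; normalised to DMSO and medium-only wells.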
For the compound `Cc1nc(C(F)(F)F)c(C(=O)N/N=C(\N)c2ccccn2)s1`, the Potency is 14.1 µM (active).

On to `Cc1ccc2nc(NC(=O)CSCC(=O)OCC(=O)c3ccc(Br)cc3)sc2c1`, for which the Potency is 3.55 µM (active).

On to `Oc1ccc(C[C@@H]2CNCCN2CCc2cc(C(F)(F)F)cc(C(F)(F)F)c2)cc1`, for which the Potency is 3.16 µM (active).

For the compound `CC(=O)NC(c1cc(Cl)c2cccnc2c1O)C(C)C` (configuration not stated), the Potency is 0.794 µM (active).

Turning to `Cc1ccc(Cl)cc1-c1ccc(C=Nc2ccc(N3CCOCC3)cc2)o1`, the Potency is 12.6 µM (active).

For the compound `Oc1cccc(C(Nc2nccs2)c2ccc3cccnc3c2O)c1` (configuration not stated), the Potency is 2.51 µM (active).

On to `O=C(NCc1ccco1)c1ccc(-c2cccc(Cl)c2)o1`, for which the “activity change, negative = inhibition” value is 40.1% [at 57.5 µM].

As to `COc1ccc(-c2noc(CCCC(=O)NC3CCCC3)n2)cc1`, the Potency is 8.91 µM (active).

As to `COc1cc(OC)c2cc(C(=O)N/N=C/c3cccc(OC)c3O)[nH]c2c1`, the Potency is 3.55 µM (active).

Take `CC1Cc2cc(-c3csc(NC(=O)Cc4cccs4)n3)ccc2N1S(C)(=O)=O` (configuration not stated): the Potency was 3.98 µM (active).

In the case of `CCC(=O)NC(c1ccco1)c1cc(Br)c2cccnc2c1O` (configuration not stated), the Potency is 11.2 µM (active).

On to `CC[C@]12c3[nH]c4ccc(Cl)cc4c3CCN1C(=O)[C@@H](CC(=O)NCC13CC4CC(CC(C4)C1)C3)C[C@@H]2C(=O)N1CCN(C(=O)C2CC2)CC1`, for which the Potency was 28.2 µM (active).

With `COc1ccc(Nc2c3ccccc3nc3ccccc23)cc1`, the Potency is 14.1 µM (active).

In the case of `Cc1cccc(NC(=O)CCC(=O)N/N=C/c2ccc(O)cc2O)c1`, the Potency is 3.16 µM (active).

With `Cc1nc(SC2CC(=O)N(c3ccccc3)C2=O)n[nH]1` (configuration not stated), the “activity change, negative = inhibition” value was 5.8% [at 57.5 µM].

On to `CN1C(=O)/C(=C\c2ccccc2F)Sc2ccc(C(=O)NC3CCN(Cc4ccccc4)CC3)cc21`, for which the Potency was 3.16 µM (active).

Take `CC1(C(=O)NC2CCN(Cc3ccccc3)CC2)CCN1Cc1ccc2ccccc2c1` (configuration not stated): the Potency was 2.51 µM (active).

As to `NC(Cc1ccc(C(F)(F)F)cc1)c1csc(Nc2nccc(C(F)(F)F)n2)n1` (configuration not stated), the Potency is 3.55 µM (active).

Take `CN1C/C(=C/c2cccnc2)C(=O)/C(=C/c2cccnc2)C1`: the “activity change, negative = inhibition” value was 1.08%.

For the compound `Cc1cc(Cl)c(C(=O)Nc2cccc(C(F)(F)F)c2)c(C)n1`, the Potency is 11.2 µM (active).

As for `C=CCc1ccccc1OCC(=O)N/N=C/c1ccc(OC(C)=O)cc1OC(C)=O`, the Potency is 15.8 µM (active).

Take `COc1nn(-c2ccccc2)c(=O)c(Cl)c1Cl`: the Potency is 1.41 µM (active).

`Clc1ccc2c(NCc3ccccc3)ccnc2c1`: the Potency is 15.8 µM (active).

With `COc1cc(C)c(C(=O)CC(=O)c2c(C)cc(OC)cc2C)c(C)c1`, the “activity change, negative = inhibition” value was -2.99%.

As to `Brc1cnc2nc(SCc3nc4ccccc4[nH]3)[nH]c2c1`, the Potency is 2.82 µM (active).

On to `COc1ccc(O)c(/C=N/NC(=O)c2ccc(OCc3cccc(Br)c3)cc2)c1`, for which the Potency is 0.891 µM (active).

In the case of `Cc1[nH]c(=O)c(C(=O)/C=C/c2ccccc2)c2c1CCCC2`, the Potency is 7.94 µM (active).

Turning to `COc1cccc(/C=N/Nc2ncc(C(F)(F)F)cc2Cl)c1O`, the Potency was 1.58 µM (active).

With `CO[C@@]12[C@@H]3N[C@@H]3CN1C1=C(C(=O)C(N)=C(C)C1=O)[C@@H]2COC(N)=O`, the “activity change, negative = inhibition” value is 6.61%.

Turning to `COc1cc2c3nnc(-c4ccc(F)cc4)c-3cn(Cc3ccc(F)cc3)c2cc1OC`, the Potency is 2.82 µM (active).

On to `C[C@@H]1ON(C)[C@H]2C[C@H]3c4[nH]c5ccc(-c6ccc7c(c6)OCO7)cc5c4CCN3C(=O)[C@@H]12`, for which the Potency is 15.8 µM (active).

On to `O=C(Nc1c(Cl)cccc1Cl)Oc1cccc2cccnc12`, for which the Potency was 10 µM (active).

`CCOC(=O)c1c(NC(=O)C(Sc2ccccc2)c2ccccc2)sc(C(=O)N(C)C)c1C` (configuration not stated): the Potency was 25.1 µM (active).

For `O=[N+]([O-])c1ccc(O)c(/C=N\N=C2c3ccccc3-c3ccccc32)c1`, the Potency is 3.98 µM (active).

As to `CC(=O)NC(c1ccc(C)cc1)c1cc(Cl)c2cccnc2c1O` (configuration not stated), the Potency was 2.51 µM (active).

`COc1cc(C(=O)N/N=C(\c2ccccc2)c2ccccn2)cc(OC)c1OC`: the Potency was 0.355 µM (active).

With `O=C1/C(=C/c2ccc([N+](=O)[O-])cc2)C=C(c2ccccc2)N1c1ccc(O)cc1`, the Potency was 2.51 µM (active).

Regarding `Cc1ccc(C(=O)N/C(=C/c2ccc(-c3ccc([N+](=O)[O-])cc3)o2)C(=O)NCCCN(C)C)cc1`, the Potency is 25.1 µM (active).

For the compound `COc1ccc(Cc2[nH]n3c(=O)cc(C(C)C)nc3c2-c2ccccc2)cc1`, the Potency is 8.91 µM (active).

In the case of `O=C1C=CCC(/C=C/c2ccccc2)O1` (configuration not stated), the Potency is 6.31 µM (active).

`CC(NC(=O)Nc1cccc([N+](=O)[O-])c1)c1ccc2c(c1)OCO2` (configuration not stated): the “activity change, negative = inhibition” value was -5.8%.

For the compound `Cc1cc(O)c(C(C)C)cc1N=Cc1ccccc1[N+](=O)[O-]`, the “activity change, negative = inhibition” value was -14.8% [at 57.5 µM].

As for `COc1cc(OC)cc(-c2cc3nc(C)c(CCC(=O)O)c(C)n3n2)c1`, the Potency is 0.562 µM (active).

With `Cc1ccc(/C=C2\SC(=S)N(CCCC(=O)Nc3nccs3)C2=O)cc1`, the Potency is 7.08 µM (active).

`Cc1cc(C(=O)CN2C(=O)c3ccccc3S2(=O)=O)c(C)n1C(C)C`: the Potency is 1.58 µM (active).

With `Cc1ccc(/C=C2/SC(=S)N(CCCC(=O)Nc3cc([N+](=O)[O-])ccc3O)C2=O)cc1`, the Potency is 31.6 µM (active).

For the compound `Cc1cc(NC(c2cccnc2)c2ccc3cccnc3c2O)no1` (configuration not stated), the Potency is 2.82 µM (active).

For `CCN1C(=O)C(CC(=O)Nc2ccc(OC)cc2)N(CCc2ccc(F)cc2)C1=S` (configuration not stated), the Potency is 2.82 µM (active).

On to `CC(=O)NC(c1ccc(C(C)C)cc1)c1ccc2cccnc2c1O` (configuration not stated), for which the Potency is 0.631 µM (active).

For the compound `N=c1n(CCN2CCCCC2)c2ccccc2n1CC(O)c1ccc(Cl)c(Cl)c1` (configuration not stated), the Potency is 15.8 µM (active).

In the case of `Cc1cccc2sc(NNC(=O)c3ccc(S(=O)(=O)N4CCCC(C)C4)cc3)nc12` (configuration not stated), the Potency was 7.94 µM (active).

With `CNc1ccc(Br)cc(C(=O)/C=C/c2ccc3c(c2)OCO3)c1=O`, the “activity change, negative = inhibition” value is 7.11%.

`C/C(=N\NC(=O)C(C)n1nc(C)c([N+](=O)[O-])c1C)c1ccccc1O` (configuration not stated): the Potency is 3.16 µM (active).

In the case of `O=C(CCCOc1ccc(Cl)cc1Cl)N/N=C/c1ccccc1O`, the Potency was 2.82 µM (active).

With `CCc1ccc(-c2csc(NC(=O)C3CC(=O)N(c4ccc5c(c4)OCCO5)C3)n2)cc1` (configuration not stated), the Potency is 11.2 µM (active).

Consider `O=C(C1CCCCC1)N1CCN(c2ccnc3cc(Cl)ccc23)CC1`, for which the Potency is 3.98 µM (active).

`Cc1c(C(=O)N2c3ccccc3Sc3ccccc32)cccc1[N+](=O)[O-]`: the “activity change, negative = inhibition” value is -28.2% [at 57.5 µM].

`COc1cc(/C=N/Nc2snc(SC)c2C#N)cc(OC)c1OC`: the Potency is 3.16 µM (active).

In the case of `CNC(=O)c1sc(N2N=C3/C(=C/c4ccccc4)CCCC3C2c2ccccc2)nc1C` (configuration not stated), the Potency was 12.6 µM (active).

Consider `NC(Cc1ccc(F)cc1)c1csc(Nc2cc(NCc3ccco3)ncn2)n1` (configuration not stated), for which the “activity change, negative = inhibition” value was 40.8%.

Regarding `O=C(N/N=C/c1cc(Cl)ccc1O)c1ccncc1`, the Potency was 3.16 µM (active).

`Cc1cc2sc3ccc(C#CC4(O)CCCCC4)cc3c(=O)c2cc1C`: the “activity change, negative = inhibition” value is -96.9% [at 57.5 µM].

Turning to `Cc1ccc(S(=O)(=O)c2c(N)n(CC3CCOC3)c3nc4ccccc4nc23)cc1` (configuration not stated), the “activity change, negative = inhibition” value is -14.3%.

Turning to `COC(=O)C1=C(C)N(Cc2ccccc2)C(=NCCc2cccnc2)N[C@H]1c1ccc(Br)cc1`, the Potency was 25.1 µM (active).

Turning to `CC(C)COc1cccc(C(=O)N(CC(=O)Nc2ccccc2C(F)(F)F)Cc2ccco2)c1`, the Potency was 3.16 µM (active).

As for `CCOC(=O)c1c(SCCN2CCCC2)n(-c2ccccc2)c(=S)n(-c2ccccc2)c1=O`, the Potency is 2.24 µM (active).

For `Cc1ccc2[nH]c(=O)c(CN(CCCN(C)C)C(=O)Nc3cccc(Cl)c3)cc2c1`, the Potency was 22.4 µM (active).

`Cc1ccc(OCC(=O)N2CCN(c3nnc(-c4ccc(C)cc4)c4ccccc34)CC2)cc1`: the Potency was 3.16 µM (active).

`O=C(CCCN1C(=O)/C(=C/c2ccccc2Cl)SC1=S)NNC(=O)c1ccc(Cl)cc1Cl`: the Potency was 1.58 µM (active).

`Oc1c(CN2CCOCC2)cc(COCc2ccccc2)c2cccnc12`: the Potency is 3.16 µM (active).

`COc1ccc(/C(N)=N/OC(=O)N2CCOCC2)cc1`: the “activity change, negative = inhibition” value was -30.8%.

With `O=C(CNc1ccc(F)cc1)N/N=C/c1c(O)ccc2ccccc12`, the Potency was 3.16 µM (active).

With `Cc1ccc(NC(=O)CSc2n[nH]c(-c3ccccn3)n2)cc1`, the Potency was 2.82 µM (active).

In the case of `CC(=O)Oc1ccc(N(C(C)=O)S(=O)(=O)c2ccc(C)cc2C)c2ccccc12`, the Potency is 31.6 µM (active).

On to `CCOC(=O)[C@H]1[C@H]2COc3ccc(OC)cc3[C@@H]2N2C(=O)c3cc(OC)c(OC)cc3NC(=O)[C@@]12C`, for which the “activity change, negative = inhibition” value was -9.99%.

For `CC(N)c1csc(NC(=O)c2cc(C(C)(C)C)nn2Cc2ccccc2)n1` (configuration not stated), the Potency was 3.16 µM (active).

For `CCC(c1nnnn1C1CCCC1)N(Cc1cccs1)Cc1cc2cc(C)ccc2[nH]c1=O` (configuration not stated), the Potency was 28.2 µM (active).

As for `NC(c1csc(Nc2nccc(C(F)(F)F)n2)n1)C1CCCCC1` (configuration not stated), the Potency was 3.55 µM (active).

On to `C=CCOc1ccc(CNc2ccc3[nH]c(=O)[nH]c3c2)cc1OC`, for which the “activity change, negative = inhibition” value is -2% [at 57.5 µM].

As to `NS(=O)(=O)c1ccc(Sc2nc3ccccc3s2)c([N+](=O)[O-])c1`, the Potency is 2.24 µM (active).

With `CCn1c2ccccc2c2cc(NC(=O)COC(=O)c3cc(S(=O)(=O)N4CCCCC4)ccc3Cl)ccc21`, the Potency is 1.58 µM (active).

With `Cc1cc(C)c(C(O)c2ncc(-c3cccc4ccccc34)[nH]2)c(C)c1` (configuration not stated), the “activity change, negative = inhibition” value is -15.3%.

Turning to `O=C(N/N=C\c1c(O)ccc2ccccc12)c1cncc(Br)c1`, the Potency was 0.251 µM (active).

As to `OC(CNCCc1ccccc1)COc1ccc(OCC(O)CNCCc2ccccc2)cc1` (configuration not stated), the Potency was 12.6 µM (active).

With `Oc1c(C(Nc2cccc(C(F)(F)F)c2)c2ccncc2)ccc2cccnc12` (configuration not stated), the Potency was 3.55 µM (active).

In the case of `CCOC(=O)c1c2ccc(OCC(=O)N/N=C/c3ccc(C)cc3)cc2n2ccccc12`, the Potency is 11.2 µM (active).

Regarding `CC(C)[C@@H]1CC[C@@H](C)C[C@H]1OC(=O)C[n+]1cc(-c2ccc(Cl)cc2)n2c1CCCCC2`, the Potency was 15.8 µM (active).

`COc1ccc(OCc2cccc(C(=O)Nn3cc([N+](=O)[O-])cn3)c2)cc1`: the Potency was 0.398 µM (active).

`OC(c1ccc(Cl)cc1)c1ncc(-c2cccc(C(F)(F)F)c2)[nH]1` (configuration not stated): the “activity change, negative = inhibition” value is -16.3%.

In the case of `CC(C)n1c(NCc2cc(Cl)ccc2O)nc2ccccc21`, the “activity change, negative = inhibition” value was -14.6%.

For `CCN1C(=O)/C(=C/c2nc3ccccc3c(=O)n2-c2ccccc2)c2ccccc21`, the Potency was 25.1 µM (active).

In the case of `Oc1ccccc1C(Nc1nccs1)c1ccc2cccnc2c1O` (configuration not stated), the Potency was 2.82 µM (active).
